ALDH1A1 block: qHTS Assay for Inhibitors of Aldehyde Dehydrogenase 1 (ALDH1A1) | Purified ALDH1A1, NADH fluorescence, propionaldehyde substrate | 220,000 tested, 7.3% active | AID 1030, 2008 | Potency, µM (series often up to 75.3 µM), inactives show at the highest dose activity, negative = inhibition, actives largely listed as inhibitors; active means well fitted inhibition curve with a large enough effect, not every such curve was filed as active; inconclusive means small, poorly fitted or top-dose-only effect, or another doubt; inactive means no such curve, though single readings can be large or run the other way;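 further: plate controls were no enzyme wells and a reference inhibitor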
LMNA splice mod: qHTS Assay for Modulators of Lamin A Splicing. HeLa LMNA splicing GFP/RFP minigene ratio, 48 h. Potency, µM (highest dose often 46.1 µM), for the others: top-dose ratio change, negative = inhibition, actives largely listed as inhibitors. 200,000 tested, 0.01% active; active means well fitted inhibition curve with a large enough effect in the signal ratio, with a control signal flat, not every such curve was filed as active; inconclusive means small, poorly fitted or top-dose-only effect, or effect the other way, or a change in a side signal; the % refers to the signal ratio; further: on the % scale 0 is the no-effect control and ±100 the full control effect
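S3 HeLa stable clones carrying a lamin A-EGFP splicing minigene plus DsRed2 were seeded at 600 cells/well in Opti-MEM with 2% FBS, pin-dosed and incubated 48 h at 37°C. Acumen cytometry (488 nm) gave the GFP/RFP total-intensity ratio.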
KinaseGlo FLuc: Counterscreen for Luciferase (Kinase-Glo TM) Inhibition | Luciferin 4-monooxygenase (Photuris pensylvanica), Q27757 | Kinase-Glo luciferase, ATP luminescence, 8 min | Potency, µM (titrated, usually from 38.3 µM), without a hit: at the top dose activity change, negative = inhibition, usual class: inhibitors | 200,000 tested, 0.28% active | AID 1379, 2008; further: on the % scale 0 is the no-effect control and ±100 the full control effect; nearly all actives have a fitted effect of over 60% in size
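Recombinant Kinase-Glo luciferase, 10 uM ATP (linear range), luciferin; imidazole pH 7.2 / KCl / MgCl2 / Tween / BSA buffer; 8 min RT; luminescence.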
HTT cytoprotect: qHTS Multiplex Assay to Identify Dual Action Probes in a Cell Model of Huntington: Cytoprotection (ATP); PC12 HTT-Q103 induced, cytoprotection, ATP luminescence, 40 h; Potency, µM (series often up to 56.4 µM), for the others: cytoprotection (ATP increase), usual class: activators; 230,000 tested, 0.14% active; AID 1471, 2008; further: % of control where 0% means no effect; nearly all actives have a fitted effect of over 45% in size
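Cells were plated at 1500 per well in phenol red-free DMEM with 5% equine and 5% calf serum. Tebufenozide (100 nM final) and compounds were added, then ATPlite reagent, and luminescence was read.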
HttQ103 aggreg: qHTS Multiplex Assay to Identify Dual Action Probes in a Cell Model of Huntington: Aggregate Formation (GFP); PC12 HttQ103-GFP aggregates, Acumen cytometry, 40 h; Potency, µM (doses to about 46.1 µM), inactives show at the highest dose activity change, negative = inhibition, hits mostly inhibitors; 220,000 tested, 1.1% active; AID 1688, 2009; further: on the % scale 0 is the no-effect control and ±100 the full control effect; nearly all actives have a fitted effect of over 60% in size
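PC12 cells with ecdysone-inducible HTT exon1 Q103-GFP, induced by 100 nM tebufenozide, given compounds in a concentration series. GFP aggregates (1–25 um, 6 SD above background) counted in lysates by laser-scanning cytometry, 488 nm excitation.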
HPGD inh: qHTS Assay for Inhibitors of HPGD (15-Hydroxyprostaglandin Dehydrogenase) | 15-hydroxyprostaglandin dehydrogenase [NAD(+)] (Homo sapiens), P15428 | 150,000 tested, 4.3% active | purified HPGD, NADH fluorescence kinetic, PGE2 substrate | Potency, µM, inactives show top-dose activity change, negative = inhibition, most hits filed as inhibitors; active means well fitted inhibition curve with a large enough effect, not every such curve was filed as active; inconclusive means small, poorly fitted or top-dose-only effect, or another doubt; inactive means no such curve, though single readings can be large or run the other way; further: on the % scale 0 is the no-effect control and ±100 the full control effect
Target sequence (P15428 whole entry, looked up): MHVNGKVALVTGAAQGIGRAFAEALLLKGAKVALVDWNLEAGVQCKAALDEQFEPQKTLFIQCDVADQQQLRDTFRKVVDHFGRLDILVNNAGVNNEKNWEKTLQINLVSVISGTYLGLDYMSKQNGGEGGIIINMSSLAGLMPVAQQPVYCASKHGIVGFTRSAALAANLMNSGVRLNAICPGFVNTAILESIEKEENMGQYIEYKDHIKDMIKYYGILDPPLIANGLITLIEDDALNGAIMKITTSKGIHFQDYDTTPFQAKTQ
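20 nM HPGD preincubated 15 min at room temperature with compound in 50 mM Tris-HCl pH 8, 0.01% Tween 20. Started with 1 mM NAD+ and 30 uM prostaglandin E2; NADH fluorescence (360/450 nm) read 5 times over 30-s intervals, last minus first.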
Active calls of the source: *; u = inconclusive; x = no result shown; [ ] = another dose, or the depositor's remark. The list is not random: actives were taken first. Their share in the collection is about 9%. Unless noted, the call rests on the fitted dose curve; in most records, active means well fitted curve in the direction sought with a large enough effect; inconclusive means small, poorly fitted or top-dose-only effect, or another doubt; inactive means no such curve, though single readings can be large; an effect the other way counts as inactive or inconclusive. Potency means the concentration at half of the fitted maximal effect.

SMILES	ALDH1A1 block	LMNA splice mod	KinaseGlo FLuc	HTT cytoprotect	HttQ103 aggreg	HPGD inh
O=C(NCc1ccccn1)C1C2C=CC(C2)C1C(=O)Nc1ccc(F)cc1 (configuration not stated)	10%	-4%	1%	28%[1.9 µM]	7%	16µM*
CC(C)(C)NC(=O)c1cnn(-c2ccccc2)c1NC(=O)c1ccccc1	6%	-2%	-2%	-3%[10 µM]	4%	2%
O=C(c1cc(-c2ccccn2)nc2c(Cl)cccc12)N1CCN(S(=O)(=O)c2ccccc2)CC1	16µM*	-3%	2%	-7%[10 µM]	-5%	-16%
CCN(CC)CCN(C(=O)c1ccc(C(C)=O)cc1)c1nc2ccc(Cl)cc2s1	-3%	1%[9.22 µM]	3%	-39%	4%	x
COC(=O)c1c(Cl)c2n3ccccc3c(C)c(-c3ccccc3)c-2c1C(=O)OC	13µM*	-13%	-10%	21%[10 µM]	-15%	-8%
Cc1ccc(-c2noc(CN3CCN(c4ccccc4F)CC3)n2)cc1	11µM*	-23%	2%	7%[10 µM]	-28%	-14%
CCCCc1c(O)c2ccccc2n(CCCC)c1=O	u	u	-1%	x	-27%	u
C/C(=N\NS(=O)(=O)c1ccc(C)cc1)c1ccc(C)s1	18µM*	14%	1%	-24%	-1%	-2%
c1ccc(CN2CCC(Nc3ncnc4sccc34)CC2)cc1	-9%	x	-1%	-33%	10µM*	x
Cc1ccc(-n2nc(C)c3c2OC(N)=C(C#N)C3c2ccccc2F)cc1 (configuration not stated)	4µM*	-11%	1%	15%	u	-14%
CC(C)n1c(SCC(N)=O)nc2c1c(=O)[nH]c(=O)n2C	22µM*	1%	-6%	-17%	-10%	u
COc1cc(/C=N/Nc2nncn2/N=C/c2ccc(O)c(OC)c2)ccc1O	u	-24%[46 µM]	10µM*	-80%[10 µM]	7%	x
O=C(Nc1ccc(N2CCOCC2)cc1)c1ccc(S(=O)(=O)N2CCCCC2)cc1	0.11µM*	2%	x	-5%	-7%	x
CC(C)c1ccc(CN2CC(C(=O)O)CC2=O)cc1 (configuration not stated)	4%	15%	2%	-12%	-5%	-1%
Cc1cccc(NC(=O)C2CCCN2S(=O)(=O)c2ccc3c(c2)n(C)c(=O)c(=O)n3C)c1 (configuration not stated)	-11%	3%	0%	x	18%	-13%
Cc1ccnc(Sc2ccc([N+](=O)[O-])cc2[N+](=O)[O-])n1	u	u	4%	-111%	u	-12%
O=C1CCCC(O)=C1N=Nc1c(Cl)cc(C(F)(F)F)cc1Cl	-4%	x	x	-7%[10 µM]	-18%[9.22 µM]	x
[O-]/C(=C(\C(=S)NCCN1CCOCC1)[n+]1ccccc1)c1ccc(Cl)s1	10µM*	u	-6%	10%[10 µM]	5%	x
Cc1ccc(/C=C2\C(=O)Nc3ccccc32)o1	7.9µM*	u	-2%	-2%[1.9 µM]	3%	-23%
CCCc1nc2ccccc2c(C(=O)OCC(=O)Nc2ccc(S(=O)(=O)N3CCOCC3)cc2)c1CC	0%	u	-3%	-23%	u	-16%
CC(=O)C1C(=O)CC(c2ccc(Cl)cc2)CC1=O (configuration not stated)	x	x	x	2%[10 µM]	0%[9.22 µM]	x
COc1ccc(NC(=O)CCl)cn1	x	x	x	-13%[10 µM]	13%[9.22 µM]	x
Cc1nc(NCCO)c2nnn(Cc3ccccc3F)c2n1	u	-3%	2%	-7%[10 µM]	-12%	2%
Cc1cccc(NC(=S)N/N=C2\CC(C)(C)Oc3ccc(O)cc32)c1	u	u	4%	u	7%	-22%
Cc1ccc2c(CN3CCN(S(=O)(=O)c4ccc5c(c4)OCCO5)CC3)cc(=O)oc2c1C	1%	u	-3%	-18%	-31%	-15%
SMILES	ALDH1A1 block	LMNA splice mod	KinaseGlo FLuc	HTT cytoprotect	HttQ103 aggreg	HPGD inh
O=C(CCSc1ccc(Cl)cc1)c1cccs1	0.35µM*	u	-3%	14%[10 µM]	-13%	20µM*
N#Cc1nc(Cc2ccccc2)oc1NCc1ccccc1Cl	u	u	-5%	-3%	8.9µM*	-20%
CN(C)C(=O)c1ccc(-c2nccc(NCc3ccccc3)n2)cc1	u	u	x	-24%	x	x
COc1cccc(-n2nnnc2SCC(=O)N2CCCc3ccccc32)c1	5.6µM*	-4%	-1%	-9%	7%[9.22 µM]	-13%
Cc1ccccc1NC(=S)/C(=C(\[O-])c1ccc(C)c([N+](=O)[O-])c1)[n+]1ccccc1	-13%	-8%	1%	-18%[10 µM]	21%	-2%
O=C(NC1CCCC1)c1ccc(CSc2nc3ccncc3n2Cc2ccc(F)cc2)cc1	-7%	-11%	12%	x	5%	3.2µM*
COc1ccc(CCNC(=S)NC(=O)c2c(-c3ccccc3Cl)noc2C)cc1OC	x	x	x	9%[10 µM]	9%[9.22 µM]	x
O=C1O/C(=C\Br)CC[C@@H]1c1cccc2ccccc12	x	x	x	28%[1.9 µM]	x	x
CCN1/C(=C2\OC(=S)N(C)C2=O)Sc2ccccc21	-18%	-7%	-8%	-5%	8%	-21%
O=C(CSc1nnc(-c2ccc([N+](=O)[O-])cc2)o1)Nc1ccccc1	x	-1%[46 µM]	x	x	x	x
NNC(=O)c1ccc(CSc2nc3ccccc3s2)cc1	3.5µM*	u	2%	-18%	u	x
CCOc1cccc(-c2cc(-c3n[nH]c(=S)n3CC)c3ccccc3n2)c1	-12%	13%	-4%	0%	8%	u
Cc1ccccc1-n1c(-c2csc(C)c2C)n[nH]c1=S	u	-2%	-6%	x	u	-25%
COC(=O)c1c(-c2ccc(OC)c(OC)c2)csc1N	4µM*	1%	-4%	-13%	-1%	28µM*
N#C/C(=C(/O)c1ccc(-c2cccc([N+](=O)[O-])c2)o1)c1nc2ccccc2s1	u	x	-1%	-136%	11µM*	x
Cc1ccc(NC(=O)CN(C)CC(=O)Nc2ccc(N3CCOCC3)cc2)cc1F	9%	x	-1%	6%[10 µM]	20%	x

Screening results deposited in PubChem by National Center for Advancing Translational Sciences (NCATS).
